# D1 antagonist: antagonists of human D1 dopamine receptor. activity change, negative = inhibition, % at 10 µM. actives 3.2% (n = 360,000). HEK293 TREx D1 cells, calcium flux, dopamine EC80; active compounds read low. P21728; in the data active means activity change below about -30%; further: on the % scale 0 is the no-effect control and ±100 the full control effect
# Target sequence (P21728 whole entry, looked up): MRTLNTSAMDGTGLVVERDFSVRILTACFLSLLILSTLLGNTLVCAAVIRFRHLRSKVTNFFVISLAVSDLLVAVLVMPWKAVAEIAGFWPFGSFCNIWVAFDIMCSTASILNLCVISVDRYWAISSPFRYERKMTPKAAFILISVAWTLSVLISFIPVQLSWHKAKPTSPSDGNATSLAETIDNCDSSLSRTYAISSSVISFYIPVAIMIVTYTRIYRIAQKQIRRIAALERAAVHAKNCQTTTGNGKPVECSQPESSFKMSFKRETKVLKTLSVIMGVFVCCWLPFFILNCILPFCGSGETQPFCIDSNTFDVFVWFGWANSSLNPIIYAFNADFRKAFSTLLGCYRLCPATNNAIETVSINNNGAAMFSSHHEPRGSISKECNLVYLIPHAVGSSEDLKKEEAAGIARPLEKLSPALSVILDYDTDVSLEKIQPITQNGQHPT
#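 HEK293 T-REx cells expressing inducible, force-coupled D1 receptor; no-wash Ca dye, 30–90 min RT. Cmpd → 180 s read at 1 Hz → EC80 DA → 180 s read.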
# DRD3 agonist: agonists of human D3 dopamine receptor | P35462 | D3R DiscoveRx beta-arrestin cells, luminescence, 90 min | max activation, % | actives 0.58% (n = 410,000) | AID 652048; in the data active means max activation above about 30%; further: 0% is about no effect
#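 Agonist-mode cell screen: cells plated at 1500/well and incubated overnight at 37 °C, then exposed to library compounds for 90 min at 37 °C. Detection reagent was added for 30–60 min at room temperature, and luminescence was read.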
# D3 antag: D3 dopamine receptor (human) antagonism | P35462 | D3R cells, DiscoveRx beta-arrestin luminescence, antagonist mode; active compounds read low | max response, negative = inhibition, % | actives 2.5% (n = 360,000); in the data active means max response below about -50%; inconclusive means no clear call, values can overlap the other calls; further: on the % scale 0 is the no-effect control and ±100 the full control effect
#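 Cells plated overnight at 1500 cells/well, then exposed to library compounds with dopamine controls for 90 minutes at 37 degrees C. DiscoveRx reagent added for 30–60 minutes at room temperature; luminescence read, quantitative HTS format.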
# D1 PAM: human D1 dopamine receptor positive modulation; HEK293 TREx D1 cells, calcium flux, dopamine EC20 potentiation; P21728; potentiation, % at 10 µM; actives 0.036% (n = 360,000); in the data active means potentiation above about 30%; further: 0% is about no effect
# D1 agonist: human D1 receptor agonism; P21728; activation, % at 2 µM; actives 1% (n = 360,000); HEK293 T-REx D1 cells, calcium flux, agonist mode; in the data active means activation above about 30%; further: 0% is about no effect
#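 Agonism was scored from calcium flux recorded over 180 s (1 read/s) after pintool compound addition, following a 10-cycle baseline. Cells were inducible force-coupled HEK293 TREx D1, plated overnight at 30 C and loaded with no-wash calcium dye.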
# * marks the source's active call; other numbers are inactive results; ? = inconclusive; . = not tested or not shown. Compounds with a hit are over-represented: about 6.1% of the library has one in this group of screens.
SMILES,D1 antagonist,DRD3 agonist,D3 antag,D1 PAM,D1 agonist
CCOc1cc(/C=N/Nc2cc(C)nc(-n3nc(C)cc3C)n2)ccc1O,12,-41,-175*,-2,1
Cc1ccc2c(c1)c1c(c(=O)n(-c3ccccc3C)c(=O)n1CC(=O)NCCC1=CCCCC1)n2C,2,-8,.,-1,0
COc1cccc(NC(=O)Cn2c(=O)n(Cc3ccc(C(=O)NCc4ccc5c(c4)OCO5)cc3)c(=O)c3ccccc32)c1,-1,-8,.,2,3
Cc1cccc(NC2=C/C(=N/S(=O)(=O)c3cccs3)c3ccccc3C2=O)c1,3,-15,-93*,-2,6
CCCN(CCC)CCNS(=O)(=O)c1ccc2c(c1)oc(=O)n2C,-9,-1,-22,-6,3
O=C(NC1CCCCCC1)C1CCCN1S(=O)(=O)c1cccc2cccnc12 (stereo unspecified),8,-12,0,2,0
COc1ccc(S(=O)(=O)N2CCCC(C(=O)NCc3ccccc3)C2)cc1 (stereo unspecified),-31*,15,-12,-6,18
NC(=O)Cn1c(=O)n(CCCCCC(=O)NCc2ccccc2)c(=O)c2sccc21,-39*,2,.,-2,1
COC(=O)C1CCN(Cc2ccc(C)cc2)CC1,10,0,?,-7,1
CCc1ccc(NC(=O)COCc2cc(-c3ccc(F)cc3)on2)cc1,-16,11,.,5,5
COc1ccc(-c2nc3scc(CCNS(=O)(=O)c4cccs4)n3n2)cc1,.,8,.,-3,28
CCOC(=O)c1c(C)[nH]c(C)c1S(=O)(=O)N1CCCC(C(=O)N2CCN(c3cc(C)ccc3C)CC2)C1 (stereo unspecified),-5,-3,.,-2,4
CCC(=O)N1CCc2cc(S(=O)(=O)NC(CC(C)C)C(=O)NCc3ccc(F)cc3)ccc21 (stereo unspecified),-40*,-2,.,4,-1
Cc1nc(-c2ccccc2)sc1CCNC(=O)C(=O)Nc1ccc2c(c1)OCO2,6,2,.,-5,1
c1csc(C(c2nnnn2C2CCCC2)N2CCOCC2)c1 (stereo unspecified),-9,4,?,-8,2
CC(OC(=O)CCCN=C1NS(=O)(=O)c2ccccc21)C(=O)c1ccccc1 (stereo unspecified),-1,4,3,0,45*
CC(C)(C)C(=O)CSc1nc2ccsc2c(=O)n1Cc1ccccc1Cl,2,-3,.,-1,2
Cc1ccc(C(=O)c2cc3ccccc3o2)cc1[N+](=O)[O-],.,-4,?,-6,2
O=C(Cc1cccc(NC(=O)C2CCCN(C(=O)CCc3ccccc3)C2)c1)Nc1ccc(C(=O)N2CCCCC2)cc1 (stereo unspecified),.,-34,-52*,.,.
CC(=O)c1ccc(N2CCN(C(=O)c3n[nH]c4ccccc34)CC2)cc1,-33*,-9,-6,1,7
COc1ccccc1Oc1ccc2c(c1)C(=O)N(c1cccc(O)c1)C2=O,-22,6,16,-7,4
CCCCN(Cc1nc2ccccc2c(=O)[nH]1)C(=O)COc1ccc(F)cc1Cl,-42*,2,2,-15,-1
CC(=O)c1cccc(NC(=O)N2CCC(CN3CCCCC3)CC2)c1,1,-13,.,2,0
O=C(O)Cn1c(SCc2ccccc2)nc2ccccc21,-2,4,-53*,21,2
COc1cccc(Cn2cc(C(=O)c3ccc(Cl)cc3)c(=O)c3ccccc32)c1,-4,10,.,0,9
SMILES,D1 antagonist,DRD3 agonist,D3 antag,D1 PAM,D1 agonist
Clc1ccccc1CN(Cc1ccccc1)C(c1cccs1)c1nnnn1C1CCCC1 (stereo unspecified),-34*,-8,-13,-8,3
O=C(N/N=C/c1sc(=O)n(Cc2ccc(Br)cc2)c1Cl)c1ccco1,-49*,-2,-25,7,14
COC(=O)CN1C(=O)CSc2ccc(S(=O)(=O)N3CCOCC3)cc21,8,-10,.,0,-1
COc1ccc(N2CCN(C(=O)c3cnn(-c4ccc(OC)cc4)c3C3CCN(C(=O)OC(C)(C)C)CC3)CC2)cc1,-31*,5,.,-6,0
CC(C)CCOc1cccc(OCC(=O)Nc2ccncc2)c1,-31*,6,?,-6,13
Cc1cccc(-n2ncc3c(NC4CCCCC4)ncnc32)c1,6,5,7,-7,2
Cc1cccc(NC(=O)c2ccc(CNS(=O)(=O)c3ccc4c(c3)C(C)(C)C(=O)N4C)cc2)c1,-2,2,.,-3,0
CC(C)(C)OC(=O)NCCc1nnc(SCc2ccc(Cl)cc2Cl)o1,3,-3,30,-11,5
COc1ccc(S(N)(=O)=O)cc1C(=O)NCCCN1CCN(c2ccccc2OC)CC1,-12,-5,-92*,-14,2
C=CCN(c1ccc(C(=O)OC)cc1)S(=O)(=O)c1ccccc1,-5,1,-76*,-8,-3
CCN(CC)S(=O)(=O)c1ccc(C)c(NC(=O)CNCc2ccccc2OC)c1,-7,33*,-24,-3,8
O=C(CSc1ncc(-c2ccccc2)n1C1CCCC1)N1CCc2ccccc21,-24,-35,-85*,2,3
COc1ccc(C(=O)N2CC(=O)Nc3ccc(F)cc3C2c2ccc(F)cc2)c(OC)c1 (stereo unspecified),6,8,.,0,11
Cc1ccc(CNC(=O)c2ccc3c(c2)N(Cc2ccccc2Cl)C(=O)CS3)cc1,1,2,.,1,2
CC1(C)N=C(c2ccccc2)C(=O)N1,-7,10,14,0,2
CC(CCc1ccc2c(c1)OCO2)NN (stereo unspecified),.,-3,.,.,.
CCc1cccc(NC(=O)C2CCN(C(=O)c3cnn(-c4ccccc4)c3-n3cccc3)CC2)c1,-8,6,.,2,4
N/C(=N\OC(=O)COc1ccc(Br)cc1)c1ccncc1,-39*,-1,-1,-7,11
COc1cccc(NC(=O)C(=O)NCC(c2ccc3c(c2)OCO3)N2CCOCC2)c1 (stereo unspecified),13,-10,.,-7,0
